# Results: PubChem BioAssay
# Active and inactive are the calls of the source. Unless noted, no rule for the calls is given here.
# Experiments:
# [1] = system: Wnt5a (protein binding on small-molecule microarray); experiment: small molecules binding Wnt5a protein – biophysical, small-molecule microarray, 635/667 nm fluorescence, primary screen (AID 1142); details: 635 nm fluorescence, higher = more signal;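 also: fluorescence read at 667 nm with signal to noise per printed feature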
# [2] = ATP-based viability of Huh7 replicon cells – cell-based, CellTiter-Glo luminescence, basal, 48 h, cytotoxicity control for HCV replication inhibitor project, primary screen (AID 1143); details: higher = more signal, called active from +8 up or from −8 down;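 also: Huh7 hepatoma cells carrying a hepatitis C replication reporter with no stimulus; test concentration not given here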
# [3] = Pseudomonas biofilm growth suppression – PAO1 strain, BacTiter-Glo luminescence, LB-PBS, primary screen (AID 1144); details: P. aeruginosa PAO1 biofilm, 12 h, higher = more signal
# [4] = basal CRE-LacZ reporter activity in PC12 – cell-based, unstimulated, primary screen (AID 1145); details: no forskolin, luminescence, 4.5 h, higher = more signal, called active from +8 up or from −8 down
# [5] = forskolin-driven CRE-LacZ activity in PC12 – cell-based, CRE-LacZ reporter, forskolin-stimulated, primary screen (AID 1146); details: luminescence, 4.5 h, higher = more signal, called active from +8 up or from −8 down;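 also: PC12 cells with 6xCRE LacZ reporter stimulated by forskolin 10 µM; beta-galactosidase reporter signal reflecting CREB driven transcription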
# [6] = target: Streptavidin (Streptomyces avidinii) (UniProt P22629); experiment: compounds binding control protein streptavidin – biophysical, small-molecule microarray, 635/667 nm fluorescence, artefact control for SMM compound annotation, primary screen (AID 1147); details: higher = more signal;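 also: signal reflects streptavidin binding to arrayed compounds as a control protein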
# Chain of Streptavidin (Streptomyces avidinii) (P22629 whole entry, looked up): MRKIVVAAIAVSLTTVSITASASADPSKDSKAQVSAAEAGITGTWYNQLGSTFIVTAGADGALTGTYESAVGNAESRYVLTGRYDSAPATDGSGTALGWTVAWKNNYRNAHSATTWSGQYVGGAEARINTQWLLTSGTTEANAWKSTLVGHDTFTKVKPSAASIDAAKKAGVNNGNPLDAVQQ
# [7] = probe aInhba binding on compound microarray – biochemical, small-molecule microarray, 635/667 nm fluorescence, primary screen (AID 1148); details: higher = more signal;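 also: score merges 667nm spot fluorescence with signal-to-noise for antibody binding to printed compounds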
# Torsin-1A (Homo sapiens) [8] = target: Torsin-1A (Homo sapiens) (UniProt O14656); experiment: TOR1A wild-type binding on microarray – cell lysate, small-molecule microarray, lysate, 635/667 nm, primary screen (AID 1149); details: COS7 hTOR1A-WT lysate, 635 nm fluorescence, higher = more signal
# Chain of Torsin-1A (Homo sapiens) (O14656 whole entry, looked up): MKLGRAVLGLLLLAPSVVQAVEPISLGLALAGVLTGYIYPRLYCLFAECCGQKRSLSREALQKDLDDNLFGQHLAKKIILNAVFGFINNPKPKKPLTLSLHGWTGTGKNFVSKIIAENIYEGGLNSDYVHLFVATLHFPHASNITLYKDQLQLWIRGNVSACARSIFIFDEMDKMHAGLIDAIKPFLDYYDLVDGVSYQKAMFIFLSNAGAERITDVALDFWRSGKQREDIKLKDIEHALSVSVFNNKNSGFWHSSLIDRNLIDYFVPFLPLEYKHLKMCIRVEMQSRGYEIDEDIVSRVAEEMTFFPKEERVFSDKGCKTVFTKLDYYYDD
# Torsin-1A (Homo sapiens) [9] = target: Torsin-1A (Homo sapiens) (UniProt O14656); experiment: torsin A mutant lysate binding on microarrays – cell lysate, small-molecule microarray, COS7 lysate, 635/667 nm fluorescence, primary screen (AID 1150); details: COS7 hTOR1A mutant lysate, 635 nm fluorescence, higher = more signal;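 also: score pools 667 nm emission and signal to noise measuring lysate protein binding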
# [10] = system: Sonic hedgehog protein (Shh); experiment: Sonic hedgehog microarray binding compounds – biochemical, small-molecule microarray, 635/667 nm fluorescence, primary screen (AID 1151); details: 635 nm fluorescence, higher = more signal;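 also: Shh protein binding to compounds spotted on small-molecule microarray slides; score combines spot fluorescence intensity with signal-to-noise across triplicate slides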
# [11] = optical density shifts of acrAB sulA E. coli – strain DRC41, OD650, 48 h, E. coli filamentation inducer project, primary screen (AID 1152); details: higher = more signal, called active from +8 up or from −8 down;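 also: E. coli MC1000 strain DRC41 lacking acrAB efflux pump and sulA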
# [12] = probe aLefty1 binding on compound microarray – biochemical, small-molecule microarray, 635/667 nm fluorescence, primary screen (AID 1153); details: higher = more signal;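 also: score merges spot fluorescence with signal-to-noise ratio from the scanned slide images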
# [13] = plasmodial surface anion channel blockers, osmotic lysis – cell-based, P. falciparum Indochina, OD700, 1 h, primary screen (AID 1154); details: P. falciparum Indochina infected RBC osmotic lysis, higher = more signal, called active from +8 up or from −8 down
# [14] = plasmodial surface anion channel blockers, osmotic lysis – cell-based, P. falciparum Indochina, OD700, 2 h, primary screen (AID 1155);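 also: lysis reports solute entry through the parasite surface anion channel PSAC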; details: P. falciparum Indochina infected erythrocytes, higher = more signal, called active from +8 up or from −8 down
# [15] = changes in parasitized red cell lysis, either direction – P. falciparum Indochina, OD700, 3 h, PSAC antagonist project, primary screen (AID 1156); details: P. falciparum-infected erythrocytes, osmotic lysis, higher = more signal, called active from +8 up or from −8 down
# [16] = plasmodial surface anion channel blockers, osmotic lysis – cell-based, P. falciparum Indochina, OD700, 18 h, primary screen (AID 1157); details: P. falciparum Indochina infected erythrocytes, osmotic lysis OD700, 18 h; higher = more signal, called active from +8 up or from −8 down
# [17] = S6 kinase pathway phospho-S6 level changes – cell-based, A549, cytoblot, luminescence, serum-stimulated, primary screen (AID 1158); details: 5 h, higher = more signal;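 also: serum-stimulated A549 lung adenocarcinoma cells; signal is phosphorylated S6 detected by cytoblot immunostaining with HRP secondary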
# [18] = target: NADPH oxidase 2 (Homo sapiens) (UniProt P04839); experiment: compounds shifting NOX2 Amplex Red fluorescence – cell-based, HEK293-NOX2, PMA-stimulated, NOX inhibitor project, primary screen (AID 1159); details: 45 min, higher = more signal, called active from +8 up or from −8 down; also: test concentration not given here
# Chain of NADPH oxidase 2 (Homo sapiens) (P04839 whole entry, looked up): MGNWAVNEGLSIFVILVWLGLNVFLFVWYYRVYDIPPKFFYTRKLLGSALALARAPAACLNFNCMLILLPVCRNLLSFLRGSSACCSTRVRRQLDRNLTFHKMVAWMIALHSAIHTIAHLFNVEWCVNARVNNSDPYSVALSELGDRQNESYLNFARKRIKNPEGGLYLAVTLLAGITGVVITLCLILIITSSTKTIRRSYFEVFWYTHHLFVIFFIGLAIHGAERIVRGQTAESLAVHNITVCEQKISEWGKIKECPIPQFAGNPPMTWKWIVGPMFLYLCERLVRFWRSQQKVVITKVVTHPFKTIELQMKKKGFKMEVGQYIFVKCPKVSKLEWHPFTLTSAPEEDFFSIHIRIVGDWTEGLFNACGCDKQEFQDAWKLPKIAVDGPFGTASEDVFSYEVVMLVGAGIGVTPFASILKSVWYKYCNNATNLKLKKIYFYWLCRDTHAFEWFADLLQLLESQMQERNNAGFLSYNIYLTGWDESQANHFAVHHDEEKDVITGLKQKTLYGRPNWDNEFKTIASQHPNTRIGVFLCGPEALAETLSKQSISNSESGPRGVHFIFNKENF
# [19] = target: NADPH oxidase 4 (Homo sapiens) (UniProt Q9NPH5); experiment: compounds shifting NOX4 Amplex Red fluorescence – cell-based, HEK293-NOX4, tetracycline-induced, NOX inhibitor project, primary screen (AID 1160); details: HEK293-NOX4, Amplex Red H2O2 fluorescence, 45 min; higher = more signal, called active from +8 up or from −8 down
# Chain of NADPH oxidase 4 (Homo sapiens) (Q9NPH5 whole entry, looked up): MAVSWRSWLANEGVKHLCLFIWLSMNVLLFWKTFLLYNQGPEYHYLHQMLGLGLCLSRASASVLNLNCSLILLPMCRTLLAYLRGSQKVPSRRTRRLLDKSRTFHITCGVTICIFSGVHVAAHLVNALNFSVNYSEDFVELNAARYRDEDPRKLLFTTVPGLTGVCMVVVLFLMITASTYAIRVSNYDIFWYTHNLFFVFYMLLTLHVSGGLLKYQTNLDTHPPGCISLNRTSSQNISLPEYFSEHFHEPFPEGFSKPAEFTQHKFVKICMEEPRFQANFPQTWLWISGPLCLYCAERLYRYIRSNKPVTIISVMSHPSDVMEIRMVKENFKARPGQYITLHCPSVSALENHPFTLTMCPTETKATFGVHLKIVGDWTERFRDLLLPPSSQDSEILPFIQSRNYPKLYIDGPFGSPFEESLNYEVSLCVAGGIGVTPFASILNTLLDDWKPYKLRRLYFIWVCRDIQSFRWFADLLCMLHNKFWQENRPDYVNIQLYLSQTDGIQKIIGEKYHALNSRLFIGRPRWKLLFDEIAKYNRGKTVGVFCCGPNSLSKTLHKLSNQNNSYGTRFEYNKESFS
# [20] = target: NADPH oxidase 5 (Homo sapiens) (UniProt Q96PH1); experiment: compounds shifting NOX5 Amplex Red fluorescence – cell-based, HEK293-NOX5, NOX inhibitor project, primary screen (AID 1161); details: HEK293-NOX5, ionomycin, 45 min, higher = more signal
# Chain of NADPH oxidase 5 (Homo sapiens) (Q96PH1 whole entry, looked up): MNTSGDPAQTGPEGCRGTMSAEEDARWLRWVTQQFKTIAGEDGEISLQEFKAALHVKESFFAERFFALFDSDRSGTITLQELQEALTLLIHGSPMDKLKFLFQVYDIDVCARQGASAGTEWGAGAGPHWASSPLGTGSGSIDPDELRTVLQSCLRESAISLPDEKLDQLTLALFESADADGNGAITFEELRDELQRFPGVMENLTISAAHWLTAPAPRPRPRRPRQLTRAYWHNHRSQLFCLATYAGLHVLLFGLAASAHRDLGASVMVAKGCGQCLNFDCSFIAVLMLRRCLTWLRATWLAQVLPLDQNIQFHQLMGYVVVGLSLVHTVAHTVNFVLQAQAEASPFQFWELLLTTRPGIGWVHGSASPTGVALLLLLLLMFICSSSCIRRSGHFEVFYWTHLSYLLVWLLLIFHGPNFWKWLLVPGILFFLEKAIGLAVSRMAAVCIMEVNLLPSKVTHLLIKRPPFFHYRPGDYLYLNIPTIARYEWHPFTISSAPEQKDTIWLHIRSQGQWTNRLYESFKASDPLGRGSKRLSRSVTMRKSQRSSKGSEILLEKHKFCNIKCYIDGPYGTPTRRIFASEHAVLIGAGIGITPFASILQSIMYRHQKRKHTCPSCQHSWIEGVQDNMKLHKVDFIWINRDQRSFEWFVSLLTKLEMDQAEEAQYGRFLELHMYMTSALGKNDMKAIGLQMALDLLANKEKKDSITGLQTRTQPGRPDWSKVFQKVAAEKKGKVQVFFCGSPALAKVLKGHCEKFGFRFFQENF
Structure (SMILES),composite z-score [1],z-score [2],z-score [3],z-score [4],z-score [5],composite z-score [6],composite z-score [7],composite z-score (Torsin-1A (Homo sapiens) [8]),composite z-score (Torsin-1A (Homo sapiens) [9]),composite z-score [10],z-score [11],composite z-score [12],z-score [13],z-score [14],z-score [15],z-score [16],z-score [17],z-score [18],z-score [19],z-score [20]
O=C1OCCC/C=C\[C@H]2OC34C=CCN(CCN5CCOCC5)C(=O)[C@H]3N(CCCCCCO)C(=O)[C@@H]4C12 (stereo not given in full),-0.089,-0.129 (inactive),-1.18 (inactive),0.325 (inactive),-0.0772 (inactive),-0.215,-0.0791,0.944,-0.404,0.837,1.76 (inactive),0.369,3.78 (inactive),-0.652 (inactive),0.752 (inactive),-0.774 (inactive),1.66,0.752 (inactive),-0.153 (inactive),1.9
CC(CO)N1C(=O)[C@@H]2[C@H]3C(=O)OCC=C[C@H]3OC23C=CCN(CCN2CCOCC2)C(=O)[C@@H]13 (stereo not given in full),0.0471,-0.62 (inactive),1.3 (inactive),0.463 (inactive),0.0027 (inactive),-0.418,-0.314,-0.829,-0.475,1.65,-1.06 (inactive),-0.482,0.158 (inactive),-0.358 (inactive),-0.0103 (inactive),-0.255 (inactive),-0.471,0.381 (inactive),0.194 (inactive),1.2
COCCOC(=O)N1C(=O)[C@@]2(c3cc(C#CC4(O)CCCCCC4)ccc31)[C@H](c1ccc(O)cc1)N1[C@H](c3ccccc3)[C@H](c3ccccc3)OC(=O)[C@H]1[C@@H]2C(=O)NC[C@H](O)c1ccccc1,0.677,-1.48 (inactive),-0.277 (inactive),0.712 (inactive),-0.61 (inactive),0.383,-0.125,0.116,1.09,1.21,-0.686 (inactive),0.405,1.14 (inactive),0.487 (inactive),-1.17 (inactive),0.196 (inactive),0.101,1.97 (inactive),0.895 (inactive),1.2
Cn1cccc1C(O)C1C=CC2C(=O)NC(=O)C2N1Nc1ccc(Cl)cc1Cl (stereo not given),0.0792,-0.316 (inactive),-0.668 (inactive),0.812 (inactive),2.09 (inactive),1.37,0.374,0.887,1.05,-0.269,-3.18 (inactive),0.0981,2.16 (inactive),1.35 (inactive),0.304 (inactive),1.07 (inactive),-1.42,-0.663 (inactive),-3.85 (inactive),-2.71
COc1cc(OC)c(C(O)C2C=CC3C(=O)N(c4ccccc4)C(=O)C3N2Nc2ccccc2)cc1Br (stereo not given),-0.0276,-1.12 (inactive),-0.415 (inactive),0.0501 (inactive),-0.434 (inactive),1.24,0.0155,-0.162,0.282,-0.381,-0.789 (inactive),0.0834,20.2 (active),5.27 (inactive),0.508 (inactive),2.03 (inactive),-0.543,-1.61 (inactive),-4.38 (inactive),-2.38
CCCC[C@@H]1C[C@H]1[C@@H](NC(=O)c1ccccc1)c1ccc(C(F)(F)F)cc1,-0.547,0.085 (inactive),0.401 (inactive),-0.572 (inactive),0.24 (inactive),0.056,-0.143,-1.15,-0.349,-1.85,-0.903 (inactive),0.361,-0.512 (inactive),0.0991 (inactive),0.162 (inactive),0.739 (inactive),-0.295,-0.3 (inactive),-0.742 (inactive),0.689
COc1ccc(C(O)C2C=CC3C(=O)N(c4ccccc4)C(=O)C3N2Nc2ccc([N+](=O)[O-])cc2)cc1 (stereo not given),0.516,-0.474 (inactive),0.403 (inactive),0.182 (inactive),-0.298 (inactive),0.789,1.18,0.0294,0.874,-0.397,-1.35 (inactive),0.987,14.3 (active),2.49 (inactive),0.547 (inactive),1.24 (inactive),-0.727,-0.897 (inactive),-2.79 (inactive),-2.72
C=CCOC(=O)[C@H]1[C@@H]2C(=O)O[C@@H](c3ccccc3)[C@@H](c3ccccc3)N2[C@@H](c2ccc(OCCOC(=O)[C@H]3C[C@H]4C(=O)N[C@@H](CCCCNC(C)=O)C(=O)N4[C@H]3c3ccc(O)cc3)cc2)[C@]12C(=O)Nc1ccccc12,0.228,-1.59 (inactive),-1.57 (inactive),0.147 (inactive),-0.542 (inactive),-0.292,-0.146,0.757,0.835,1.75,3.24 (inactive),0.026,1.59 (inactive),0.512 (inactive),-0.821 (inactive),-0.927 (inactive),1.4,1.89 (inactive),1.44 (inactive),1.04
CCOC(=O)[C@H]1[C@@H]2C(=O)N3CCC[C@H]3[C@H](O[Si](C(C)C)(C(C)C)C(C)C)[C@H]2C=C2CCN(S(=O)(=O)c3ccc(C)cc3)C[C@H]21,0.0328,-5.75 (inactive),0.426 (inactive),0.673 (inactive),0.986 (inactive),1.03,-0.0468,0.353,0.163,1.58,-1.12 (inactive),-0.202,5.55 (inactive),1.24 (inactive),0.216 (inactive),1.02 (inactive),0.582,0.163 (inactive),-0.264 (inactive),1.69
CCOC(=O)C1=C[C@@H](c2ccccc2)N(S(=O)(=O)c2ccc(C)cc2)[C@H]1c1ccccc1Cl,0.387,-3.97 (inactive),0.533 (inactive),-0.312 (inactive),0.343 (inactive),1.6,-0.0221,0.888,0.273,0.844,-1.18 (inactive),0.138,1.35 (inactive),1.16 (inactive),-0.0415 (inactive),0.805 (inactive),-0.48,0.574 (inactive),0.138 (inactive),0.405
C[N+](C)(C)CCCCCCNC(=O)[C@H]1C[C@H]2C(=O)NCC(=O)N2[C@H]1c1ccc(O)cc1,0.119,-0.274 (inactive),0.0567 (inactive),-1.35 (inactive),0.444 (inactive),-0.337,-0.354,0.261,0.349,2.09,0.16 (inactive),-0.455,1.76 (inactive),0.682 (inactive),-1.2 (inactive),-0.0189 (inactive),-0.217,0.446 (inactive),0.256 (inactive),0.328
